{"source": "the antibiotic and cytotoxicity screens of Wong et al. (2023)", "note": "Out of some 39,000 compounds screened, about 3,300 (8.5%) were called active. For the sample, actives were picked, then their nearest neighbours and some compounds at random.", "data": [{"tested_on": "HepG2", "assay": "cytotoxicity call (relative viability < 0.9)", "settings": "10 µM", "values": [{"compound": "C[C@H]1CCCCO[C@H](CN(C)C(=O)NC2CCCCC2)[C@@H](C)CN([C@@H](C)CO)C(=O)c2cc(NS(=O)(=O)c3ccc(Cl)cc3)ccc2O1", "cytotoxicity call": "inactive"}, {"compound": "Cc1noc(C)c1S(=O)(=O)Nc1ccc2c(c1)C(=O)N([C@H](C)CO)C[C@@H](C)[C@H](CN(C)Cc1ccc(-c3ccccc3)cc1)O2", "cytotoxicity call": "inactive"}, {"compound": "COc1ccc(CN(C)C[C@@H]2Oc3ccc(NC(=O)Nc4ccc(C(F)(F)F)cc4)cc3C(=O)N([C@H](C)CO)C[C@@H]2C)cc1", "cytotoxicity call": "active"}, {"compound": "C[C@H]1CCCCO[C@H](CN(C)Cc2ccc3c(c2)OCO3)[C@@H](C)CN([C@@H](C)CO)C(=O)c2cc(NC(=O)Nc3ccccc3)ccc2O1", "cytotoxicity call": "inactive"}, {"compound": "C[C@H](CO)N1C[C@H](C)[C@@H](CN(C)CC2CCCCC2)Oc2ccc(NC(=O)Nc3ccc(F)cc3)cc2C1=O", "cytotoxicity call": "inactive"}, {"compound": "O=C(CCCCCC(=O)N/N=C/[C@H](O)[C@@H](O)[C@@H](O)[C@H](O)CO)NO", "cytotoxicity call": "inactive"}, {"compound": "Cn1c(=O)c2c(ncn2CCNC2=NCCC2)n(C)c1=O", "cytotoxicity call": "inactive"}, {"compound": "C[C@H]1CN([C@@H](C)CO)C(=O)c2cccc(NS(=O)(=O)c3ccc(F)cc3)c2O[C@H]1CN(C)Cc1ccncc1", "cytotoxicity call": "inactive"}, {"compound": "O=c1cc(-c2ccc(O)cc2)oc2cc(O)cc(O)c12", "cytotoxicity call": "inactive"}, {"compound": "CC(C)[C@@H](CC[C@@H](C)[C@H]1CC[C@H]2[C@@H]3[C@H](O)C[C@H]4C[C@@H](NCCCNCCCCNCCCN)CC[C@]4(C)[C@H]3CC[C@]12C)OS(=O)(=O)O", "cytotoxicity call": "active"}, {"compound": "Cc1ccc(S(=O)(=O)Nc2cccc3c2O[C@H](CN(C)S(=O)(=O)c2ccccc2)[C@@H](C)CN([C@H](C)CO)C3=O)cc1", "cytotoxicity call": "inactive"}, {"compound": "CN(C)CC#Cc1ccc([C@@H]2[C@@H](CO)N3CCCCN(C(=O)CN(C)C)C[C@@H]23)cc1", "cytotoxicity call": "inactive"}, {"compound": "NCCCCCCNC(=O)[C@H]1C[C@H]2C(=O)N[C@@H](CCCCN)C(=O)N2[C@H]1c1ccc(O)cc1", "cytotoxicity call": "inactive"}, {"compound": "C[C@@H]1CCCCO[C@@H](CN(C)Cc2ccc3c(c2)OCO3)[C@H](C)CN([C@H](C)CO)C(=O)c2cc(NS(=O)(=O)c3ccc(F)cc3)ccc2O1", "cytotoxicity call": "inactive"}, {"compound": "C[C@H](CO)N1C[C@H](C)[C@H](CN(C)C(=O)Nc2ccc3c(c2)OCO3)Oc2cc(C#Cc3cccnc3)ccc2S1(=O)=O", "cytotoxicity call": "inactive"}, {"compound": "COc1cccc(C(=O)c2ccccc2)c1", "cytotoxicity call": "inactive"}, {"compound": "C[C@@H]1CN([C@@H](C)CO)C(=O)c2cc(NS(=O)(=O)c3ccccc3)ccc2O[C@@H](C)CCCCO[C@@H]1CN(C)Cc1ccccc1", "cytotoxicity call": "inactive"}, {"compound": "C[C@@H]1CN([C@H](C)CO)C(=O)Cc2cc(NC(=O)Nc3cccc4ccccc34)ccc2O[C@H]1CN(C)Cc1ccc(Cl)c(Cl)c1", "cytotoxicity call": "inactive"}, {"compound": "Cc1noc(C)c1S(=O)(=O)N(C)C[C@H]1Oc2ccc(NC(=O)CCC(F)(F)F)cc2CC(=O)N([C@@H](C)CO)C[C@@H]1C", "cytotoxicity call": "inactive"}, {"compound": "C[C@@H]1CN([C@@H](C)CO)C(=O)c2cc(NC(=O)CCCCCC(=O)Nc3ccccc3N)ccc2O[C@@H]1CN(C)Cc1ccc(C(F)(F)F)cc1", "cytotoxicity call": "inactive"}, {"compound": "C[C@H]1CCCCO[C@@H](CN(C)Cc2ccccc2)[C@@H](C)CN([C@@H](C)CO)C(=O)c2cc(NC(=O)Cc3ccccc3)ccc2O1", "cytotoxicity call": "inactive"}, {"compound": "CCOC(=O)[C@H](CCc1ccccc1)N[C@@H](C)C(=O)N1C(=O)N(C)C[C@H]1C(=O)O", "cytotoxicity call": "inactive"}, {"compound": "C[C@@H]1CN([C@H](C)CO)S(=O)(=O)c2ccc(C#Cc3ccccc3)cc2O[C@@H]1CN(C)S(=O)(=O)c1cn(C)cn1", "cytotoxicity call": "inactive"}, {"compound": "C[C@H](CO)N1C[C@H](C)[C@H](CN(C)C(=O)NC2CCCCC2)OCCCC[C@H](C)Oc2ccc(NC(=O)Nc3ccc(C(F)(F)F)cc3)cc2C1=O", "cytotoxicity call": "active"}, {"compound": "COC1=C2C[C@@H](C)C[C@H](OC)[C@H](O)[C@@H](C)/C=C(\\C)[C@H](OC(N)=O)[C@@H](OC)/C=C/C=C(\\C)C(=O)NC(=CC1=O)C2=O", "cytotoxicity call": "active"}, {"compound": "C[C@H](CO)N1C[C@H](C)[C@@H](CN(C)Cc2ccc(-c3ccccc3)cc2)Oc2c(NC(=O)Nc3ccc(F)cc3)cccc2C1=O", "cytotoxicity call": "inactive"}, {"compound": "Cc1ccc(S(=O)(=O)N(C)C[C@H]2Oc3ccc(N(C)C)cc3CC(=O)N([C@@H](C)CO)C[C@H]2C)cc1", "cytotoxicity call": "inactive"}, {"compound": "C[C@@H]1CN([C@@H](C)CO)C(=O)c2cc(NC(=O)CCCN(C)C)ccc2O[C@@H](C)CCCCO[C@@H]1CN(C)S(=O)(=O)c1cn(C)cn1", "cytotoxicity call": "inactive"}, {"compound": "COc1ccc(NC(=O)Nc2ccc3c(c2)CC(=O)N([C@H](C)CO)C[C@@H](C)[C@H](CN(C)Cc2ccc(C(F)(F)F)cc2)O3)cc1", "cytotoxicity call": "inactive"}, {"compound": "CC(C)[C@@H](CC[C@@H](C)[C@H]1CC[C@H]2[C@@H]3[C@H](O)C[C@H]4C[C@@H](NCCCNCCCCN)CC[C@]4(C)[C@H]3CC[C@]12C)OS(=O)(=O)O", "cytotoxicity call": "active"}]}]}
